Laboratory results published in PMC7819943, “Rice protein-binding microarrays: a tool to detect cis-acting elements near promoter regions in rice”.
In all, about 35,000 sequences were measured (“fluorescence intensity (a.u.)”: median about 10,000, highest 2% from about 52,000 on). The sample as a whole holds a higher share of the highest values than the screen did.

Each sequence was assayed against T1, OsWOX13 (Oryza sativa, UniProt Q5QMM3 1-267) (assay: protein-binding microarray (RPBM); PBS, 2% BSA, 51.3 ng/ul salmon testes DNA, 50 uM zinc acetate, 200 nM TF, 25 C, 1 h; high values mean tight binding). Details: protein: recombinant; tags: N-terminal polyhistidine and DsRed monomer fusion (pET32a); label: CyDye5-dUTP incorporated in the synthesized complementary strand; 3' TTTTT single-stranded linker to array surface; dsDNA, one strand shown.
T1 sequence: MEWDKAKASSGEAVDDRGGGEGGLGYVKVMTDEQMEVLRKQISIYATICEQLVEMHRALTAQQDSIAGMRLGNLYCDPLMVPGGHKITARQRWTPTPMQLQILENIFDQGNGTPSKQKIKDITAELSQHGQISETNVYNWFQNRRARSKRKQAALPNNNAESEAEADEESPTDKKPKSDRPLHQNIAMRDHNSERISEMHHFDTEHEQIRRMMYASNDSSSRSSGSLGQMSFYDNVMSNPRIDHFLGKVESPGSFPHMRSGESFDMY
Procedure, shortened: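 A custom Agilent array was converted to double-stranded form by primer extension with Cy5-dUTP and blocked with 2% BSA. Protein at 200 nM in PBS with 2% BSA, salmon testes DNA and 50 µM zinc acetate was applied for 1 h at 25 °C, followed by washing. The proteins were polyhistidine–DsRed N-terminal fusions of transcription factors, expressed in E. coli BL21-CodonPlus and Ni–NTA-purified. The binding signal is per-feature fluorescence intensity (arbitrary units) from an Axon 4000B scanner.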
“CGTAAACAAATAGGTCCAACATAATTTAACCTTCATAGAGCGGAGTCACCTAGTGCAG” was tested, and the binding signal was 5570 fluorescence intensity (a.u.).
For “AGACGCATCTCCTCAATCATGCATCAACGTGCGTCATCTGCGGAGTCACCTAGTGCAG”, the binding signal was 3790 fluorescence intensity (a.u.).
In the case of “GTTGCATATCAATCATCAAGAATCTCTTCAGAAAGAGGAGCGGAGTCACCTAGTGCAG”, the binding signal is reported as 14000 fluorescence intensity (a.u.).
For “GTTAAATTTAAACTTGTATATTTGTGAAGTGATACATCACCGGAGTCACCTAGTGCAG”, the binding signal was 17300 fluorescence intensity (a.u.).
With “ACACAACTTGTTAATTTGACCTGTAGCCCCATCATGTACACGGAGTCACCTAGTGCAG” the binding signal was 3150 fluorescence intensity (a.u.).
With “ATTCATGAATATATGAAACCTGATTGCAAATGTGCAAATCCGGAGTCACCTAGTGCAG” the binding signal was 4970 fluorescence intensity (a.u.).
“ATATTGATTGCATAAAGAAAGTTCGGTCCTGTTCACTTTGCGGAGTCACCTAGTGCAG” was tested, and the binding signal was 39900 fluorescence intensity (a.u.).
With “TGTTAGACTATGCCATCAATTGTAATTGTTGGTTCTGATGCGGAGTCACCTAGTGCAG” the binding signal was 4250 fluorescence intensity (a.u.).
With “TGCCTAATTGTTGCCATTGATTTGTTAGCCACACCTTTGGCGGAGTCACCTAGTGCAG” the binding signal was 40300 fluorescence intensity (a.u.).
With “TTTGATTGATGGCCATAAGTTGCCACACTTTGCCACACTTCGGAGTCACCTAGTGCAG” the binding signal was 53800 fluorescence intensity (a.u.).
For “GCAAAATTGGTTTCATCAACTATTGAGTGGGTGTGCACTGCGGAGTCACCTAGTGCAG”, the binding signal was 9640 fluorescence intensity (a.u.).
“TTGTAATTGATTGTGGCCCATCAACTATTGCCATCACTGGCGGAGTCACCTAGTGCAG” was tested, and the binding signal was 64900 fluorescence intensity (a.u.).
With “TCAAATAATTAGAAGGGGTGAGACTTCGAATCCAAGTCGTCGGAGTCACCTAGTGCAG” the binding signal was 14400 fluorescence intensity (a.u.).
In the case of “TAATTATTGAACACACTAATTAAGTATTACGATGCACCTCCGGAGTCACCTAGTGCAG”, the binding signal is reported as 6340 fluorescence intensity (a.u.).
“GGTGAATTGAATGGTTGATTGCCTATCTCATCTTCCGCAGCGGAGTCACCTAGTGCAG” was tested, and the binding signal was 64100 fluorescence intensity (a.u.).
“TGTGAATGTTGTGATTGAGGTGGTATCAGTATCATATCCGCGGAGTCACCTAGTGCAG” was tested, and the binding signal was 27000 fluorescence intensity (a.u.).
In the case of “TAATCTTGAATTATTGATTTATTTATGGCTTCAGCTTTCACGGAGTCACCTAGTGCAG”, the binding signal is reported as 7480 fluorescence intensity (a.u.).
With “TAGATAGATAGAATTGAATGGTGACCTCAGCTCCAGCTTCCGGAGTCACCTAGTGCAG” the binding signal was 16200 fluorescence intensity (a.u.).
With “AGAGGATTGATGAATGCAGCTGCAAGCACAGCACGCAGTACGGAGTCACCTAGTGCAG” the binding signal was 13600 fluorescence intensity (a.u.).
For “TAGTAATTGATTGCTGCCAAGATTACATTACTGCCCAATACGGAGTCACCTAGTGCAG”, the binding signal was 65500 fluorescence intensity (a.u.).
In the case of “CCGCTGTAGCTGATTGCCAGTGTCAGATCAAGCTGTGAATCGGAGTCACCTAGTGCAG”, the binding signal is reported as 9800 fluorescence intensity (a.u.).
In the case of “TTTATTGATTGAGAGGAACTATCTACCTCTGTAATGACATCGGAGTCACCTAGTGCAG”, the binding signal is reported as 46600 fluorescence intensity (a.u.).
In the case of “GTAATTAATTAACATTGCAATTAAGCACATAAGTTAATCACGGAGTCACCTAGTGCAG”, the binding signal is reported as 27000 fluorescence intensity (a.u.).
